Measured values taken from PubChem BioAssay (Tox21).
Several values for one entry are separate records, joined by “and”; a condition that tells them apart may be missing. Identical values can stand only once. Results filed as inconclusive are left out. Activity calls are given as the source filed them. Unless noted, calls follow the shape of the full dose curve.

Legend:
[1] = Nuclear factor erythroid 2-related factor 2/antioxidant responsive element (Nrf2/ARE) small molecule agonists: qHTS cell viability counter screen in human keratinocytes (AID 1919968; active = well fitted curve in the direction sought with a large enough effect in the repeat runs; an effect the other way counts as inactive or inconclusive; also: nearly all actives have a fitted effect of over 55% in size; also: potency is read from the fitted curve at half-maximal effect)
Procedure, shortened: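 In human HaCaT keratinocytes stably expressing an ARE-driven luciferase, compound exposure lasted 23 h at 37 C under 5% CO2. Viable cells are quantified with a protease-based fluorogenic reagent (CellTiter-Fluor) read 1 h after addition.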

[2] = Nuclear factor erythroid 2-related factor 2/antioxidant responsive element (Nrf2/ARE) small molecule agonists: luciferase reporter gene qHTS assay in human keratinocytes (AID 1919969); also: nearly all actives have a fitted effect of over 35% in size; also: potency is read from the fitted curve at half-maximal effect
[3] = molecular target: Gonadotropin-releasing hormone receptor (Homo sapiens) (UniProt P30968); test: Human gonadotropin-releasing hormone receptor (GnRHR) small molecule agonists, calcium flux assay in GnRHR-HEK293 cells (AID 1920063); also: nearly all actives have a fitted effect of over 35% in size
Chain of Gonadotropin-releasing hormone receptor (Homo sapiens) (P30968 whole entry, looked up): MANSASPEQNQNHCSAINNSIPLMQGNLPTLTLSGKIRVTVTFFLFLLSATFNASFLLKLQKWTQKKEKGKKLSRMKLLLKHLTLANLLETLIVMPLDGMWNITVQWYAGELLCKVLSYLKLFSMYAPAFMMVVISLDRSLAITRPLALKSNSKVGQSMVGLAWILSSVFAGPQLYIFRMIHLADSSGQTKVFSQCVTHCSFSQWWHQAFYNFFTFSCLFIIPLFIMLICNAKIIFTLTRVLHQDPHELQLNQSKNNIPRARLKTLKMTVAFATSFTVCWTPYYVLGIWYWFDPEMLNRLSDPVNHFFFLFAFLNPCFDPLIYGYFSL
Procedure, shortened: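 Intracellular calcium rise is the read-out: engineered human GnRHR HEK293 cells, dye-loaded, are exposed to DMSO-dissolved compounds and fluorescence at Ex/Em 480/540 is tracked for 3 min.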

[4] = molecular target: KiSS-1 receptor (Homo sapiens) (UniProt Q969F8); test: Human kisspeptin (KISS1R) small molecule agonists, calcium flux assay in KISS1R-HEK293 cells (AID 1920064; active = well fitted curve in the direction sought with a large enough effect in the repeat runs; an effect the other way counts as inactive or inconclusive)
Chain of KiSS-1 receptor (Homo sapiens) (Q969F8 whole entry, looked up): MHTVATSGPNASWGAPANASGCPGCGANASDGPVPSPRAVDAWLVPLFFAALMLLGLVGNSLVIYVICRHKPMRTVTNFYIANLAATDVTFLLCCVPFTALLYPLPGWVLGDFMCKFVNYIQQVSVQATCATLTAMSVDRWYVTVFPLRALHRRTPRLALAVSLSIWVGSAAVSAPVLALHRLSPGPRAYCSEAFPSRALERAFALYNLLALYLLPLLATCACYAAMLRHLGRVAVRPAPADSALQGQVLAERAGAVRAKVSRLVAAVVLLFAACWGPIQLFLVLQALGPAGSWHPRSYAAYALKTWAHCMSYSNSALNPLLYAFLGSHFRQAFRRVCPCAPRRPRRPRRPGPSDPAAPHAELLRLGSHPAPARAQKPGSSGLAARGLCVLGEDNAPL
Procedure, shortened: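 Concentration-response testing used 15 concentrations in triplicate on human KISS1R-expressing HEK293 cells. Calcium-dependent fluorescence (Ex/Em 480/540) was followed kinetically for 3 min after compound transfer.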

[5] = G protein-coupled receptor (GPCR) small molecule agonists, calcium flux assay: HEK293 wild type cell line counter screen (AID 1920065)
Procedure, shortened: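 Fluorescence intensity signals activation. After overnight (18 h) culture and a 1 h calcium dye load at 37 C, compounds are added by pin tool and the plate read at 480/540 nm for 3 min in 1 s steps.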

[6] = p53 small molecule agonists, cell-based qHTS assay with human liver microsomes: qHTS cell viability counter screen (AID 1963579); also: nearly all actives have a fitted effect of over 45% in size
Procedure, shortened: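 Metabolic activation used human liver microsomes and NADPH, both 0.5 mg/mL final, over 16 hours at 37 C on p53RE-bla cells (4,000/well). Cytotoxicity measured by CellTiter-Glo luminescence, 30 min at room temperature.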

[7] = p53 small molecule agonists, cell-based qHTS assay with rat liver microsomes: qHTS cell viability counter screen (AID 1963580); also: nearly all actives have a fitted effect of over 45% in size
Procedure, shortened: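 Luminescent ATP readout (CellTiter-Glo, 30 min at room temperature) reports viability of p53RE-bla HCT-116 cells after 16 h at 37 C with test compounds under metabolic activation by rat liver microsomes and NADPH at 0.5 mg/mL final each.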

[8] = p53 small molecule agonists, cell-based qHTS assay: qHTS cell viability counter screen (AID 1963581); also: nearly all actives have a fitted effect of over 45% in size
Procedure, shortened: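 Luminescence from CellTiter-Glo, reflecting ATP content, serves as the cytotoxicity measure; it is taken after the 2 h reporter substrate step in HCT-116 p53RE-bla cells dosed for 16 h at 37 C.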

[9] = p53 small molecule agonists, cell-based qHTS assay (AID 1963582; active = well fitted activation curve with a large enough effect in the signal ratio in the repeat runs, not every such curve was filed as active; the % refers to the signal ratio)
Procedure, shortened: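 After plating, p53RE-bla cells sat 5 h in the incubator; compounds or DMSO vehicle were pinned in; a 16 h incubation at 37 C followed; FRET substrate was added and, 2 h later at RT, fluorescence was measured.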

[10] = molecular target: 5-hydroxytryptamine receptor 2A (Homo sapiens) (UniProt P28223); test: 5-hydroxytryptamine receptor 2A (HTR2A) small molecule agonists, cell-based qHTS assay (AID 1963587); also: nearly all actives have a fitted effect of over 30% in size
Chain of 5-hydroxytryptamine receptor 2A (Homo sapiens) (P28223 whole entry, looked up): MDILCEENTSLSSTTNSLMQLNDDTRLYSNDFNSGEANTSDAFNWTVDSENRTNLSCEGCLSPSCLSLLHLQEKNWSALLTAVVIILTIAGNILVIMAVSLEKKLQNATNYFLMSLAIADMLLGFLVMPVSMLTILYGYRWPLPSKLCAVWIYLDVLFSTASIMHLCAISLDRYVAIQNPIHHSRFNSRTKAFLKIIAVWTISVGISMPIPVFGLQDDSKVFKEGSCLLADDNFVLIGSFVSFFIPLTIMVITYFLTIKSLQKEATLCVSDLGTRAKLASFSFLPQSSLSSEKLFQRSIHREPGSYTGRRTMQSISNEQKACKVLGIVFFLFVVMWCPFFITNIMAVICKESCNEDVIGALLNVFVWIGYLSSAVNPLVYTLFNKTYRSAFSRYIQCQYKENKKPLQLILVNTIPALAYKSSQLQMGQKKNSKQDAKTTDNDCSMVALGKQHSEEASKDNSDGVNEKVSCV
Procedure, shortened: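 HTR2A-CHO cells, plated 18 h at 37 C/5% CO2, dye-loaded 1 h at 37 C; compounds in DMSO added by pin tool (agonist mode). Intracellular calcium flux read as kinetic fluorescence on FDSS over 2 min at 1 s intervals.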

[11] = molecular target: Muscarinic acetylcholine receptor M1 (Homo sapiens) (UniProt P11229); test: Cholinergic receptor muscarinic 1 (CHRM1) small molecule antagonists, cell-based qHTS assay (AID 1963588); also: nearly all actives have a fitted effect of over 40% in size
Chain of Muscarinic acetylcholine receptor M1 (Homo sapiens) (P11229 whole entry, looked up): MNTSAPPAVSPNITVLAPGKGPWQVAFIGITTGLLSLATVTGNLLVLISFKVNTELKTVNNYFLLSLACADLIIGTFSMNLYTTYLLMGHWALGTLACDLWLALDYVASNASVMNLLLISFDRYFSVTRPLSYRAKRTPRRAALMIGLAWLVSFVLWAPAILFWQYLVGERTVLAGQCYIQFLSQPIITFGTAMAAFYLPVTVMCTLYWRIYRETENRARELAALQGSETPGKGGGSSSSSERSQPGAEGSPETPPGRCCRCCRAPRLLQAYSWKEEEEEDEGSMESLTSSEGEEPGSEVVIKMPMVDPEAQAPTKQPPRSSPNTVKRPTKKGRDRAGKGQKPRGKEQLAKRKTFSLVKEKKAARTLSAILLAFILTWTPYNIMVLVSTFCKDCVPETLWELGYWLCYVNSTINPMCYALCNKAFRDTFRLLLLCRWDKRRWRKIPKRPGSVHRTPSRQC
Procedure, shortened: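 Compounds were tested at 15 concentrations in three independent runs. Dye-loaded CHRM1-CHO cells were exposed 5 min at room temperature before stimulation by acetylcholine added at 50nM. Intracellular calcium was read kinetically on FDSS for 3 min.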

[12] = molecular target: Muscarinic acetylcholine receptor M1 (Homo sapiens) (UniProt P11229); test: Cholinergic receptor muscarinic 1 (CHRM1) small molecule agonists, cell-based qHTS assay (AID 1963589); also: nearly all actives have a fitted effect of over 35% in size
Procedure, shortened: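 Fluorescent calcium dye reports M1 activation in stably transfected CHO cells. Compounds, 15 concentrations, added after 1 h dye loading at 37 C; kinetic reading at 1 sec intervals.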

[13] = cAMP Responsive Elements (CRE) small molecule agonists, cell-based qHTS assay (AID 1963590)
Procedure, shortened: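 Compound exposure lasted 3 h at 37 C/5% CO2 in CRE-bla HEK 293T cells grown in assay medium with 10% dialyzed FBS and 25 mM HEPES. Reporter signal came from LiveBLAzer B/G FRET substrate, 2 h, room temperature.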

[14] = cAMP Responsive Elements (CRE) small molecule antagonists, cell-based qHTS assay (AID 1963591; active = well fitted inhibition curve with a large enough effect in the signal ratio in the repeat runs, not every such curve was filed as active; the % refers to the signal ratio)
Procedure, shortened: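 Stimulation used NKH477 at a final 0.25 uM for 3 h in compound-treated CRE-bla HEK293T cells, seeded 18 h beforehand. Reporter activity was measured with LiveBLAzer B/G FRET substrate after 2 h at room temperature.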

[15] = molecular target: Beta-2 adrenergic receptor (Homo sapiens) (UniProt P07550); test: Adrenergic beta2 receptor (ADRB2) small molecule antagonists, cell-based qHTS assay (AID 1963592); also: series mostly up to about 92 µM; nearly all actives have a fitted effect of over 50% in size
Chain of Beta-2 adrenergic receptor (Homo sapiens) (P07550 whole entry, looked up): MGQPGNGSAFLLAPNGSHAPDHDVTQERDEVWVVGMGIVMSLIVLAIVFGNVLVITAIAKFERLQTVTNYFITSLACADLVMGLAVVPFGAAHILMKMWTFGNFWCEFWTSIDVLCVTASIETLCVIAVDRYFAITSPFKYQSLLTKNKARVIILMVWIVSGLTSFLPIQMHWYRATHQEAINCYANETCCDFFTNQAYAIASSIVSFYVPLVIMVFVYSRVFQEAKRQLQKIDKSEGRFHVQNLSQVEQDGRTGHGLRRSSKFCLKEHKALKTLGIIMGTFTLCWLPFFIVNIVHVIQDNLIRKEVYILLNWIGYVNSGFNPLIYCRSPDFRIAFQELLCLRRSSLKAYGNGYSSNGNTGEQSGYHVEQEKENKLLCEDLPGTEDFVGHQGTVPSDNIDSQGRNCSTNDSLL
Procedure, shortened: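 Assay format: CHO-ADRB2 cells, 18-20hr seeding at 37C/5% CO2, then compound plus 1nM isoproterenol agonist mix for 0.5hr RT. Homogeneous time-resolved fluorescence cAMP detection after 1hr, expressed as 665/615 nm ratio.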

[16] = molecular target: Beta-2 adrenergic receptor (Homo sapiens) (UniProt P07550); test: Adrenergic beta2 receptor (ADRB2) small molecule agonists, cell-based qHTS assay (AID 1963593);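 also: CHO cells stably overexpressing human ADRB2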
Procedure, shortened: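 CHO cells stably over-expressing ADRB2 were plated overnight at 37C, then dosed with compounds plus a stimulation mix containing 100uM IBMX and 25uM Ro-20-1724 for 0.5hr at room temperature. cAMP was measured by HTRF competition, 1hr.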

[17] = molecular target: D(2) dopamine receptor (Homo sapiens) (UniProt P14416); test: Dopamine D2 receptor (DRD2) small molecule agonists, cell-based qHTS assay (AID 1963594); also: nearly all actives have a fitted effect of over 35% in size
Chain of D(2) dopamine receptor (Homo sapiens) (P14416 whole entry, looked up): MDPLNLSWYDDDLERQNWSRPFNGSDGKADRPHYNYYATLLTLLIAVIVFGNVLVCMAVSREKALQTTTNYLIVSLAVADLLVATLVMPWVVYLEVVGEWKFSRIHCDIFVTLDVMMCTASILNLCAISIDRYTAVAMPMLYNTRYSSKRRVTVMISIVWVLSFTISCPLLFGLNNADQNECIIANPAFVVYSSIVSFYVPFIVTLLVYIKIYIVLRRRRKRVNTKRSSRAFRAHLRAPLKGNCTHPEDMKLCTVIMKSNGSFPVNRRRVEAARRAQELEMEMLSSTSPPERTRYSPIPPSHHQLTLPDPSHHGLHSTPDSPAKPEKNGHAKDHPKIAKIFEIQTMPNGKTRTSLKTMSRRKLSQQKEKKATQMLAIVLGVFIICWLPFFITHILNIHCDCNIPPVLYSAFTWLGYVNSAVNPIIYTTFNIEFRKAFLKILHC
Procedure, shortened: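 HEK293 cells stably expressing DRD2 were cultured 24 h at 37 C, then given Ro20-1724 (0.1 mM final) and compounds for 10 min at room temperature. NKH477 (200nM) was then added for 30 min. cAMP was read by HTRF.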

[18] = molecular target: D(2) dopamine receptor (Homo sapiens) (UniProt P14416); test: Dopamine D2 receptor (DRD2) small molecule antagonists, cell-based qHTS assay (AID 1963595; active = well fitted inhibition curve with a large enough effect in the signal ratio in the repeat runs, with a control signal flat; the % refers to the signal ratio)
Procedure, shortened: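 Antagonism was scored as restored cAMP in HEK293-DRD2 cells. These cells were stimulated with 200 nM NKH477 and 12 nM quinpirole for 30 min at room temperature, in the presence of 0.1 mM Ro20-1724.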

[19] = molecular target: 5-hydroxytryptamine receptor 2A (Homo sapiens) (UniProt P28223); test: 5-hydroxytryptamine receptor 2A (HTR2A) small molecule antagonists, cell-based qHTS assay (AID 1963586); also: nearly all actives have a fitted effect of over 45% in size
Procedure, shortened: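 CHO cells stably expressing human HTR2A were plated for 18 h at 37 C, then loaded with calcium dye for 1 h. Compounds were preincubated 5 min at room temperature before DOI (4 nM solution) was added. Kinetic fluorescence was read for 3 min.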

[20] = p53 small molecule agonists, cell-based qHTS assay with rat liver microsomes (AID 1963578)
Procedure, shortened: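 Metabolic activation by rat liver microsomes and NADPH, each 0.5 mg/mL final, added right after compounds to p53RE-bla reporter cells (4,000/well, plated 5 h earlier). 16 h at 37 C, then LiveBLAzer substrate for 2 h at room temperature in the dark; fluorescence read-out.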
% is scaled to controls: 0 for no effect and ±100 for the full control effect.

O=C(O)CNC(=O)c1ccccc1I
inactive: Potency [1] | Potency [2] | Potency [3] | Potency [4] | Potency [5] | Potency [6] | Potency [7] | Potency [8] | Potency [9] | Potency [10] | Potency [11] | Potency [12] | Potency [13] | Potency [14] | Potency [15] | Potency [16] | Potency [17] | Potency [18]

C1CCCC1
inactive: Potency [1] | Potency [2] | Potency [3] | Potency [4] | Potency [5] | Potency [6] | Potency [7] | Potency [8] | Potency [19] | Potency [10] | Potency [11] | Potency [12] | Potency [14] | Potency [15] | Potency [17] | Potency [18]

CCn1cc(C(=O)O)c(=O)c2cc3c(cc21)OCO3
inactive: Potency [1] | activity, positive = activation [2] -1.35% [at 19 µM] | Potency [3] | Potency [4] | Potency [5] | Potency [7] | Potency [8] | Potency [9] | Potency [19] | Potency [10] | Potency [11] | Potency [12] | activity change, negative = inhibition [14] -7.86% [at 18.9 µM] | Potency [15] | Potency [16] | Potency [17] | Potency [18]

CC[C@]1(O)C[C@@H]2CN(CCc3c([nH]c4ccccc34)[C@@](C(=O)OC)(c3cc4c(cc3OC)N(C)[C@H]3[C@@](O)(C(=O)OC)[C@H](OC(C)=O)[C@]5(CC)C=CCN6CC[C@]43[C@@H]65)C2)C1
inactive: Potency [1] | Potency [3] | Potency [4] | Potency [5] | Potency [15] | Potency [17] | Potency [18]
active: Potency [2] 211 nM and 596 nM

CCCc1cc(C(N)=S)ccn1
inactive: Potency [1] | Potency [2] | Potency [3] | Potency [4] | Potency [5] | Potency [20] | Potency [6] | Potency [7] | Potency [8] | Potency [9] | Potency [19] | Potency [10] | Potency [11] | Potency [12] | Potency [13] | Potency [14] | Potency [15] | Potency [16] | Potency [17]

COc1ccccc1N=Nc1c(S(=O)(=O)O)cc2cc(S(=O)(=O)O)cc(NC(C)=O)c2c1O
active: Potency [1] 40.7 µM
inactive: Potency [2] | Potency [3] | Potency [4] | Potency [5] | Potency [20] | Potency [6] | Potency [7] | Potency [8] | Potency [9] | Potency [19] | Potency [10] | Potency [11] | Potency [12] | Potency [13] | Potency [14]
